Reference: PubChem BioAssay AID463173 (ICCB-Longwood Screening Facility, Harvard Medical School, 2010)
The campaign covered roughly 52,000 compounds. About 4,300 (8.3%) were called active. No stated cut-off is given here; in the data, active means survival mostly below about 52% (no sharp cut-off); inactive means mostly above about 56%. The sample as a whole holds a higher share of actives than the screen did.

These molecules were tested on DeltatarO mutant (assay: S. aureus survival, RN4220 and DeltatarO strains – OD600, teichoic acid synthesis inhibitors, primary screen (AID 463173)). Settings: S. aureus RN4220 wild type/DeltatarO growth, OD600, 18 h, active compounds read low, screened at 18.75 µg/mL (by protocol).

| Structure (SMILES) | survival |
| --- | --- |
| CC(=O)c1cccc(Nc2ncnc3c2cnn3-c2cccc(Cl)c2)c1 | 102% (inactive) |
| COc1cccc(Cn2c(SCC(=O)N3CCN(c4ccc(F)cc4)CC3)nc3ccccc32)c1 | 66% (inactive) |
| CCOc1ccc(NC(=O)CCc2c(C)nc3nc(-c4cc(OC)cc(OC)c4)nn3c2C)cc1 | 78% (inactive) |
| COc1ccc(N(Cc2nnc3n2CCCCC3)C(=O)Nc2ccc(Cl)cc2)cc1Cl | 85% (inactive) |
| Cc1ccc(NC(=O)Cn2nnc3sc4c(c3c2=O)CCCC4)c(C)c1 | 86% (inactive) |
| COc1ccc(NC(=O)CCc2nnc3n(Cc4ccc(C)cc4)c(=O)c4ccccc4n23)cc1 | 59% (inactive) |
| CC(C)CCNC(=O)CSc1c2c(nc3ccc(Cl)cc13)CCCC2 | 51% (active) |
| CCOc1ccc(-c2nonc2NC(=O)c2ccco2)cc1 | 79% (inactive) |
| O=C(COc1ccccc1)Nc1sc2c(c1C(=O)Nc1ccccc1)CCCCC2 | 85% (inactive) |
| O=C(Cc1ccc(F)cc1)N1CCC(c2nc3c(nnn3Cc3ccc(F)cc3)c(=O)[nH]2)CC1 | 66% (inactive) |
| Cc1cccc(NC(=O)CN2C(=O)C(c3ccc(F)cc3)=NC23CCCCCC3)c1 | 87% (inactive) |
| O=C(NCc1ccc2c(c1)CCN2C(=O)c1ccc(F)cc1)c1c(F)cccc1F | 85% (inactive) |
| O=C(NCc1ccco1)c1ccc2c(c1)N(Cc1ccc(F)cc1)C(=O)c1ccccc1S2=O (stereo unspecified) | 76% (inactive) |
| Cc1c(Cl)cccc1NC(=O)Cn1c(CCC(=O)O)ccc1-c1cccs1 | 50% (inactive) |
| CC(C)(C)NC(=O)CCSc1nc(-c2ccc3c(c2)OCO3)cc(C(F)(F)F)n1 | 15% (active) |
| COc1ccc(-c2[nH]c3ccccc3c2SCCNC(=O)c2cc(OC)c(OC)c(OC)c2)cc1 | 62% (inactive) |
| COc1ccc(NC(=O)c2cc(S(=O)(=O)N3CCOCC3)ccc2OC)cc1 | 89% (inactive) |
| O=C(COc1ccccc1F)Nc1c(C(=O)Nc2cccc(F)c2)oc2ccccc12 | 75% (inactive) |
| Cn1cccc1/C=N/NC(=O)c1ccccn1 | 77% (inactive) |
| COc1ccc(C(=O)Nc2nc3ccccc3n2CCOc2ccc(Cl)cc2)cc1 | -5% (active) |
| COc1ccccc1-c1c(C)nn2c(C(F)(F)F)cc(-c3ccccc3)nc12 | 41% (inactive) |
| CSc1ccc(CCNC(=O)c2ccc3c(c2)nc2n3CCC(C)C2)cc1 (stereo unspecified) | 83% (inactive) |
| COc1ccc(C(=O)Nc2nc(-c3ccc(Br)cc3)ns2)cc1 | 58% (active) |

| Structure (SMILES) | survival |
| --- | --- |
| COc1ccc(CCNC(=O)C2CCN(c3nc4ccccc4nc3C(F)(F)F)CC2)cc1OC | 92% (inactive) |
| CCOc1ccc(-n2c(-c3ccc(OC)cc3)cc3c2CC(C)(C)CC3=O)cc1 | 15% (active) |
| COc1ccc(Nc2cc(C)c3cc(NC(=O)COc4cccc(C)c4)ccc3n2)cc1 | 102% (inactive) |
| CC(C)C1C(=O)Nc2ccc(S(=O)(=O)NCc3ccc(Cl)cc3)cc21 (stereo unspecified) | 52% (active) |
| CCOC(=O)C1CCN(C(=O)Cn2ncc3c4ccccc4n(Cc4ccccc4F)c3c2=O)CC1 | 84% (inactive) |
| COc1cccc(OC)c1C(=O)NCCc1sc(-c2cccc(F)c2)nc1C | 69% (inactive) |
| CCOc1ccccc1N(CC)C(=O)Cn1ncc2c([nH]c3ccccc32)c1=O | 46% (active) |
| Cc1ccc(CNC(=O)C(C)n2ccc3cc(S(=O)(=O)N4CCCC4)ccc32)cc1 (stereo unspecified) | 102% (inactive) |
| CSc1nc2sc3c(c2c(=O)n1-c1ccc(C)cc1)CCCC3 | 39% (active) |
| CC1=C(C#N)C(=O)NC(C)(C)C1 | 76% (inactive) |
| COc1cc(NC(=O)c2nc3ccccc3nc2N2CCCCC2)cc(OC)c1OC | 87% (inactive) |
| COc1ccccc1-c1noc(CCCC(=O)Nc2cc(C)ccc2C)n1 | 54% (inactive) |
| CN(Cc1ccccc1)S(=O)(=O)c1cc(Br)cc2c1N(C(=O)C1CC1)CC2 | 34% (active) |
| CCOc1ccc(NC(=O)Cn2cc(C(=O)c3ccc(C)c(C)c3)c(=O)c3cc(OC)c(OC)cc32)cc1 | 95% (inactive) |
| CCN(CC)c1cc(C)c2cc(NC(=O)c3ccc(F)cc3Cl)ccc2n1 | 39% (active) |
| CC(C)NC(=O)Cc1ccc(Br)cc1 | 80% (inactive) |
| CCNC(=S)N1CCC(NC(=O)C23CC4CC(CC(C4)C2)C3)CC1 | 80% (inactive) |
| CCOc1ccccc1CNCc1cccn1-c1nnc(N2CCN(c3ccccc3)CC2)s1 | 47% (active) |
| CC(C(=O)c1ccccc1)n1cnc2ccccc2c1=O (stereo unspecified) | 104% (inactive) |
| CCOC(=O)C1CCN(c2c(C(=O)c3ccc(OC)cc3)cnc3ccccc23)CC1 | 125% (inactive) |
| CCc1cnc2c(c1SCC(=O)NCc1ccc(C)cc1)c(=O)n(C)c(=O)n2C | 70% (inactive) |
| CCOC(=O)c1ccc(NC(=O)Cn2c(=O)cc(C(F)(F)F)c3c(C)nn(C)c32)cc1 | 95% (inactive) |
| COc1ccc(CNC(=O)c2cccn2-c2nnc(N3CCCC3)s2)c(OC)c1 | 91% (inactive) |

| Structure (SMILES) | survival |
| --- | --- |
| COc1ccc(OCC(=O)Nc2ccc(-c3nc4cc(Cl)ccc4o3)cc2)cc1 | 134% (inactive) |
| COc1ccc(-c2nc3ccccc3s2)cc1NC(=O)COc1ccc(C)cc1 | 129% (inactive) |
| CN1C(C(=O)c2ccccc2)=C(NC(=O)c2ccccc2Br)c2ccccc2S1(=O)=O | 63% (inactive) |
| COc1ccc(NC(=O)c2c(NC(=O)c3ccc(Br)cc3)sc3c2CCCC3)cc1 | 169% (inactive) |
| COc1ccc(OC)c(-c2cc(C(=O)Nc3cccc(Cl)c3C)no2)c1 | 2% (active) |
| CCc1ccc(NC(=O)CSc2nc(-c3ccccc3)c(C#N)c(=O)[nH]2)cc1 | 78% (inactive) |
| COc1cc(-c2nnc(SCC(=O)Nc3cccc(C#N)c3)o2)cc(OC)c1OC | 110% (inactive) |
| COc1ccc(Cl)cc1NS(=O)(=O)c1cc(-c2cc(C)no2)ccc1C | 87% (inactive) |
| Cc1cccc(C)c1OCC(=O)Nc1nonc1-c1ccc(Br)cc1 | 41% (active) |
| CCCN(CCC)c1cc(C)nc2nc(-c3ccc(C(C)(C)C)cc3)nn12 | 103% (inactive) |
| COC(=O)c1cc2sc(C)cc2n1Cc1ccc(Br)cc1F | 89% (inactive) |
| O=C(CSc1n[nH]c(-c2ccccc2Cl)n1)NCc1ccc(F)cc1 | -4% (active) |
| CCCn1c(=O)c2sccc2n2c(CCCC(=O)Nc3ccc(Oc4ccc(Cl)cc4)cc3)nnc12 | 98% (inactive) |
| CCc1ccc(S(=O)(=O)NCc2ccc3c(c2)CCN3C(=O)c2ccc(C)cc2)cc1 | 71% (inactive) |
| COC(=O)c1c(C)sc(-c2c(-c3ccc4c(c3)OCCO4)[nH]c3[nH]c(=O)[nH]c(=O)c23)c1O | 50% (inactive) |
| CCC(Cc1ccccc1)NC(=O)c1cccc(Nc2nc3ccccc3nc2-n2nc(C)cc2C)c1 (stereo unspecified) | 63% (inactive) |
| Cc1ccc(OCC(O)Cn2c(=N)n(CCN3CCCCC3)c3ccccc32)cc1 (stereo unspecified) | 36% (active) |
| Cc1ccccc1NC(=O)CCNC(=O)Cn1ccc2ccccc2c1=O | 70% (inactive) |
| COc1ccc(S(=O)(=O)N2CCN(c3cccc(C)c3C)CC2)c2ccccc12 | 152% (inactive) |
| COc1ccccc1CNc1ccc(-c2nc(-c3ccccn3)no2)cc1[N+](=O)[O-] | 43% (active) |
| COC(=O)c1sccc1S(=O)(=O)N(CC(=O)Nc1cc(C)ccc1C)c1ccc(C)c(C)c1 | 88% (inactive) |
| Cc1ccc2oc(C(=O)Nc3sc4c(c3C(=O)NCC3CCCO3)CCC4)cc(=O)c2c1 (stereo unspecified) | 79% (inactive) |
| CCc1ccc(NC(=O)CCCn2nc(C)c3c(C)n(-c4ccccc4)nc3c2=O)cc1 | 81% (inactive) |

| Structure (SMILES) | survival |
| --- | --- |
| COc1cccc(CNC(=O)CSc2ncc3c(n2)-c2cc(Cl)ccc2N(C)S3(=O)=O)c1 | 92% (inactive) |
| CSc1ncc(Cl)c(C(=O)N(Cc2ccc(C)cc2)C2CCS(=O)(=O)C2)n1 (stereo unspecified) | 88% (inactive) |
| COc1ccc(OC)c(NC(=O)CSc2c3c(nc4ccccc24)CCCC3)c1 | 93% (inactive) |
| CCOc1ccc(CCNC(=O)c2cc3c(-c4ccccc4F)nn(C)c3s2)cc1OCC | 67% (inactive) |
| N#CCN(CC#N)C(=O)Cc1cccs1 | 102% (inactive) |
| O=C1CSC(=S)N1C1CCS(=O)(=O)C1 (stereo unspecified) | 97% (inactive) |
| CC1CCC(Nc2nc3c(-c4ccc(Cl)cc4)nnn3c3ccccc23)CC1 (stereo unspecified) | 8% (active) |
| CCOC(=O)C1CCC(CN(Cc2ccc(OC)cc2)S(=O)(=O)c2ccc(F)c(C(=O)Nc3c(C)cccc3C)c2)CC1 (stereo unspecified) | 83% (inactive) |
| COc1ccc(CCNC(=O)c2cc3n(n2)C(C(F)(F)F)CC(C2CC2)N3)cc1OC (stereo unspecified) | 99% (inactive) |
| Cn1c(=O)c2c(nc(SCC(=O)Nc3ccc(F)cc3)n2Cc2ccccc2)n(C)c1=O | 89% (inactive) |
| COc1ccc(C2CC(=O)c3cnc4c(-c5ccccc5)c(C)nn4c3C2)cc1OC (stereo unspecified) | 54% (inactive) |
| COc1ccccc1N1CCN(S(=O)(=O)c2ccc(-c3ccno3)cc2OC)CC1 | 86% (inactive) |
| CSc1ncc(C(=O)N2CCN(c3cccc(C(F)(F)F)c3)CC2)c(C)n1 | 69% (inactive) |
| COC(=O)CC1Oc2ccc(F)cc2-n2cc(-c3ccc(C)cc3)nc21 (stereo unspecified) | 91% (inactive) |
| CCOc1ccc(-c2cccc(NS(=O)(=O)c3ccc(F)cc3F)c2)nn1 | 77% (inactive) |
| O=C(Cc1ccccc1)Nc1sc2c(c1C(=O)Nc1ccc(Br)cc1)CCC2 | 55% (inactive) |
| O=C(Nc1nc2n(n1)C(c1ccc(F)cc1)C=C(c1ccc(Cl)cc1)N2)c1ccc([N+](=O)[O-])cc1 (stereo unspecified) | 64% (inactive) |
| COc1ccc(N2CCN(C(=O)CNC3CC3)CC2)cc1 | 74% (inactive) |
| CSc1ccc(CCNC(=O)c2cnn(-c3ccccc3)c2-n2cccc2)cc1 | 46% (active) |
| O=S(=O)(Nc1ccc(-c2ccc(N3CCCC3)nn2)cc1)c1ccc(Br)cc1 | 94% (inactive) |
| COc1cccc(CNC(=O)CN2C(=O)COc3ccc(S(=O)(=O)N4CCOCC4)cc32)c1 | 94% (inactive) |
| O=C(C1=C(N2CCCCC2)c2ccccc2S(=O)(=O)N1)c1ccccc1 | 94% (inactive) |
